The list is not random: actives were taken first. Their share in the collection is about 18%.
Six1-Eya2 inh: qHTS Assay for Inhibitors of the Six1/Eya2 Interaction | Homeobox protein SIX1 (Homo sapiens) + Protein phosphatase EYA2 (Homo sapiens), … | AlphaScreen GST-Six1/His-Eya2 binding, biochemical; stronger effect = lower value | activity change, % (test concentration not listed) | 0.56% of 360,000 active | AID 651725, 2012; in the data active = activity change below about -65%; inconclusive = mostly about -30% to -63%
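Homogeneous AlphaScreen proximity assay pairing GST-Six1 with His-tagged Eya2 (added as 5X mix: 250 nM and 500 nM) in 50 mM Tris pH 8.0, 300 mM NaCl, 1 mM TCEP. Glutathione donor and nickel acceptor beads; 1 h, 37 °C, dark.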
TDP1 inh: qHTS Assay for Inhibitors of Tyrosyl-DNA Phosphodiesterase (TDP1) | recombinant TDP1, AlphaScreen DNA substrate cleavage | Potency, µM (series often up to 130 µM), for inactives: top-dose activity change, negative = inhibition, usual class: inhibitors | 0.28% of 350,000 active; also: potency is read from the fitted curve at half-maximal effect; nearly all actives have a fitted effect of over 40% in size
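E. coli-derived human Tdp1, 1 nM final. Cpd preinc 15 min RT; substrate 15 nM final, 5 min RT; AS bead mix 10 ug/ml final, 10 min RT. Signal loss = tyrosine-FITC cleavage. No-enzyme wells = max signal.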
CtBP-E1A inh: qHTS Assay for Inhibitors of the CtBP/E1A Interaction | CtBP / adenovirus E1A interaction (AlphaScreen) | AlphaScreen GST-E1A/His-CtBP binding, 1536-well; stronger effect = lower value | activity change, % (no concentration beside the values) | 0.49% of 340,000 active | AID 651724, 2012; in the data active = activity change below about -65%; inconclusive = mostly about -30% to -63%
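In 5 uL wells, 23 nL compound meets equimolar GST-E1A and His-CtBP (5X stock 125 nM each) for 2 h, 37 °C. Beads (5X, 50 ug/mL) then 1 h, 37 °C, dark.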
IL-1B inflam inh: qHTS for Inhibitors of Inflammasome Signaling: IL-1-beta AlphaLISA Primary Screen; THP-1 LPS/ATP IL-1B secretion, AlphaLISA, 16 h; stronger effect = lower value; activity change, % at 57.5 µM; 4.7% of 360,000 active; in the data active = activity change below about -50%; inconclusive = mostly about -30% to -49%
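THP-1 cells pretreated 1 hr with compounds (up to 57.5 uM final), then stimulated with LPS (250 ng/mL final) plus ATP (1.25 mM final); secreted IL-1B measured by AlphaLISA after 16 hr, decreased signal indicating inhibition.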
TDP1 cell CPT: qHTS for Inhibitors of human tyrosyl-DNA phosphodiesterase 1 (TDP1): qHTS in cells in presence of CPT; chicken DT40 Tdp1-/-;hTDP1 cells + 20 nM CPT, ATP luminescence, 48 h; Potency, µM (titrated, usually from 46.2 µM), without a hit: top-dose activity change, negative = growth inhibition, most hits filed as inhibitors; 12% of 420,000 active; AID 686979, 2013; also: potency is read from the fitted curve at half-maximal effect; nearly all actives have a fitted effect of over 55% in size
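Chicken DT40 Tdp1-/- cells stably complemented with human TDP1 were seeded at 400 cells/well in medium containing 20 nM camptothecin, exposed to pin-transferred compounds, and grown at 37 °C for at least 48 hr. Viability was read as ATP luminescence.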
DT40 TDP1 no CPT: qHTS for Inhibitors of human tyrosyl-DNA phosphodiesterase 1 (TDP1): qHTS in cells in absence of CPT | 15% of 420,000 active | DT40 Tdp1-/- hTDP1 cells, no CPT, ATP luminescence, 48 h | Potency, µM (highest dose often 46.2 µM), without a hit: top-dose activity change, negative = growth inhibition, most hits filed as inhibitors | AID 686978, 2013; also: potency is read from the fitted curve at half-maximal effect; nearly all actives have a fitted effect of over 55% in size
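A cellular qHTS used chicken DT40 cells lacking endogenous Tdp1 but carrying stably transfected human TDP1. Compounds were applied without camptothecin, and cell growth kinetics were judged by ATP-dependent luminescence after ≥48 hr.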
* marks the source's active call; other numbers are inactive results; ? = inconclusive; . = no result given. Unless noted, calls follow the shape of the dose curve; as a rule, active = well fitted curve in the direction sought with a large enough effect; inconclusive = small, poorly fitted or top-dose-only effect, or another doubt; inactive = no such curve, though single readings can be large; an effect the other way counts as inactive or inconclusive. % is scaled to controls: 0 for no effect and ±100 for the full control effect.

SMILES | Six1-Eya2 inh | TDP1 inh | CtBP-E1A inh | IL-1B inflam inh | TDP1 cell CPT | DT40 TDP1 no CPT
O=C(N/N=C/c1ccccn1)c1cc(-c2ccc(Br)s2)[nH]n1 | -25.9 | . | 1.9 | 23.5 | ? | ?
O=C(COc1ccc(F)cc1Cl)Nc1cccc(S(=O)(=O)N2CCCCCC2)c1 | 6.5 | -0.5% | -9.9 | -11.7 | ? | ?
CC(=O)c1c(N2CCN(Cc3ccccc3)CC2)nc(=S)n(-c2ccccc2)c1C | 9.0 | -1.6% | -8.6 | -19.0 | ? | 23.1µM*
Cc1ccc(C(=O)N/N=C/C2=Cc3ccccc3OC2C)cc1 (stereo not drawn) | -2.1 | 5.3% | 13.3 | -19.9 | ? | 14.6µM*
CCc1ccccc1NS(=O)(=O)c1cc(Br)cc2c1N(C(=O)C1CC1)CC2 | . | 0.0% | . | . | 16.4µM* | 18.4µM*
CC(C)c1ccc(CN2CCN(C(=O)CCl)CC2)cc1 | 8.8 | 2.3% | . | -99.7* | 1.16µM* | 0.731µM*
